Experimental data from PubChem BioAssay AID2391 (Southern Research Specialized Biocontainment Screening …, 2010).
About 410 (0.13%) of roughly 310,000 compounds were called active. Not shown: some 2% with an inconclusive outcome. How the calls were made is not given here. A selection follows. Results with a measured potency or affinity are listed apart.

assay: inhibition of RSV-induced cytopathic effect – HEp-2 cells, primary 10 µM value included (AID 2391); conditions: at 10 µM, active compounds read high

Compound	CPE inhibition
CCc1nn(CC(=O)NCCCN(Cc2ccccc2)C(C)C)c(=O)c2cc3sccc3n12	3.25% (inactive)
CC(OC(=O)CSc1ccc(F)cc1)C(=O)NC1(C#N)CCCCC1 (stereo unspecified)	1.61% (inactive)
CC(C)(C)SCCNS(=O)(=O)c1ccccc1	2.31% (inactive)
COc1ccc(/C=C(/NC(=O)c2ccccc2)c2nc3ccccc3[nH]2)cc1OC	1.75% (inactive)
Cc1ccc(C(=O)N/C(=C\c2cccs2)c2nc3ccccc3[nH]2)cc1	1.69% (inactive)
O=C(N/C(=C/c1cccs1)c1nc2ccccc2[nH]1)c1ccccc1	-0.44% (inactive)
COc1ccc(C(=O)N/C(=C/c2cccs2)C(=O)NN)cc1OC	0.82% (inactive)
Cc1ccc2oc(C(=O)Nc3ccc(S(=O)(=O)Nc4onc(C)c4C)cc3)cc(=O)c2c1	1.61% (inactive)
Cc1ccc2oc(C(=O)Nc3ccc(S(=O)(=O)Nc4ncccn4)cc3)c(C)c2c1	1.95% (inactive)
Cc1cc(C)c(C(=O)Nc2ccc(S(=O)(=O)Nc3onc(C)c3C)cc2)c(C)c1	0.27% (inactive)
Cc1ccc2c(=O)cc(C(=O)Nc3ccc(S(=O)(=O)Nc4onc(C)c4C)cc3)oc2c1	1.69% (inactive)
O=C(N/N=C/c1cc2c(cc1Cl)OCO2)c1cccc(Br)c1	0.51% (inactive)
COc1ccc(C(c2nnnn2Cc2ccccc2)N2CCN(c3nc4ccccc4s3)CC2)cc1OC (stereo unspecified)	8.79% (inactive)
CNC(=O)NC(=O)COC(=O)/C=C/c1cccc(Br)c1	4.26% (inactive)
COC(=O)c1cccc(CSc2nc(-c3ccccc3)c(C#N)c(=O)[nH]2)c1	-0.22% (inactive)
O=C(COc1ncnc2ccc(Br)cc12)NC1CCCC1	-0.78% (inactive)
c1ccc(OCCOc2ncnc3ccccc23)cc1	2.27% (inactive)
COCCNC(=O)COc1ncnc2ccc(Br)cc12	0% (inactive)
c1ccc(CSc2ncnc3ccccc23)cc1	-0.1% (inactive)
N#CCSc1ncnc2ccccc12	0.16% (inactive)
O=C(COc1ncnc2ccccc12)NCCc1ccccc1	4.07% (inactive)
CCOC(=O)c1c(C)c(C(=O)Nc2ccc3c(c2)OCCO3)c(C)n1C	-0.46% (inactive)
N#Cc1nc(-c2ccco2)oc1NCc1ccco1	1.01% (inactive)
O=C(COc1ccccc1)Nc1ccccc1C(=O)NCc1ccco1	-0.74% (inactive)

Compound	CPE inhibition
COc1ccc(NC(=O)CN(C)C(=O)c2ccc3[nH]c4c(c3c2)CC(C)CC4)cc1 (stereo unspecified)	6.52% (inactive)
CC1CCc2[nH]c3ccc(C(=O)N(C)CC(=O)Nc4ccc(F)cc4)cc3c2C1 (stereo unspecified)	5.53% (inactive)
CCOc1cccc2c1OC1(C)CC2NC(=O)N1c1ccc(OC)cc1 (stereo unspecified)	0.71% (inactive)
C=CCN(c1ccc(F)cc1)S(=O)(=O)c1cc(C(=O)OCC(=O)N(C)C2CCS(=O)(=O)C2)ccc1Cl (stereo unspecified)	0.97% (inactive)
CCC(=O)NC(=S)Nc1ccc(NC(=O)COc2ccc(Cl)cc2Cl)cc1	3.92% (inactive)
CCC(=O)NC(=S)Nc1ccc(NC(=O)COc2ccccc2)cc1	-0.96% (inactive)
Nc1nc(SCCN2C(=O)c3ccccc3C2=O)n[nH]1	-0.57% (inactive)
CCOC(=O)C1(Cc2ccccc2)CCN(Cc2cccn2-c2nccs2)CC1	3.06% (inactive)
CCOC(=O)C1(Cc2cccc(OC)c2)CCN(Cc2cccn2-c2ccccn2)CC1	0.49% (inactive)
O=C(O)CN=C(NS(=O)(=O)c1ccc(Cl)cc1)c1ccc(F)cc1	0.86% (inactive)
O=C(CSc1nc2ccccc2c(=O)n1Cc1ccco1)NCc1ccco1	0.72% (inactive)
CCOC(=O)CSc1nc2ccccc2c(=O)n1Cc1ccco1	0.79% (inactive)
Cc1[nH]n(-c2ccccc2)c(=O)c1Sc1ccc(Cl)cc1	2.83% (inactive)
Cc1ccc(OCCn2cnc3cc([N+](=O)[O-])ccc3c2=O)cc1	5.29% (inactive)
COc1ccc(N(CC(=O)NC2CCCCC2)C(=O)c2ccc(C)s2)cc1OC	5.93% (inactive)
COc1ccc(N(CC(=O)NC2CCCC2)C(=O)c2ccc(C)s2)c(OC)c1	41% (inactive)
CC(=O)c1ccc(OCCCC(=O)NNC(=O)c2ccccn2)cc1	1.08% (inactive)
Cn1c(=O)c2ccccc2n(CC(=O)N2CCCc3ccccc32)c1=O	12.6% (inactive)
COc1cc(C2NC(=O)NC(C)=C2C(=O)OCc2ccc(C)cc2)cc(OC)c1OC (stereo unspecified)	1.37% (inactive)
CN(CC(=O)Nc1ccc(Cl)c(Cl)c1)C(=O)CNC(=O)C1CCCCC1	-0.65% (inactive)
O=C(Cn1cnc2ccccc21)N/N=C/c1ccccc1	1.41% (inactive)
COC(=O)c1c(-c2ccc(C)cc2)csc1NC(=O)c1c(-c2ccccc2)noc1C	45.8% (inactive)
CCOC(=O)c1c(-c2cccc(C)c2)csc1NC(=O)C1CC=CCC1C(=O)O (stereo unspecified)	1.3% (inactive)
CCOC(=O)c1c(-c2ccccc2)csc1NC(=O)c1cc(-c2ccccc2OC)on1	3.07% (inactive)

Compound	CPE inhibition
COC(=O)c1c(-c2ccccc2)noc1C	3.69% (inactive)
O=C(COc1ccc(S(=O)(=O)N2CCOCC2)cc1)NC1CC1	0.7% (inactive)
CCO/N=C1\C(=O)N(c2ccccc2)c2ccccc21	10.6% (inactive)
CN1CCN(c2ccc(Nc3ccnc4cc(Cl)ccc34)cc2)CC1	0.21% (inactive)
Cc1ccc2[nH]ccc(=O)c2c1	4.4% (inactive)
CCNc1oc(-c2cccc3ccccc23)nc1C#N	31% (inactive)
CNc1oc(-c2cccc3ccccc23)nc1C#N	22.2% (inactive)
O=C(NC1CCCCC1)c1cc(S(=O)(=O)N2CCOCC2)c(Cl)cc1Cl	-0.26% (inactive)
CC1CCN(C(=O)CCc2nnc3ccc(NCCCN4CCCC4=O)nn23)CC1	2.33% (inactive)
COC(=O)c1ccc(COC(=O)CNC(=O)c2ccc(-c3ccccc3)cc2)cc1	3.63% (inactive)
COc1ccc2oc(C(=O)NCCC(C)C)c(C)c2c1	3.36% (inactive)
Cc1nc2ccccc2nc(C)c1=NOCc1ccc(C#N)cc1	3.19% (inactive)
Cc1nc2ccccc2nc(C)c1=NOCc1cccc(Cl)c1	3.77% (inactive)
CCNC(=O)CC1C(=O)N(c2ccc(F)cc2)C(=S)N1CCc1ccncc1 (stereo unspecified)	-1.58% (inactive)
CCOC(=O)c1sc(NS(=O)(=O)c2ccc(F)cc2)nc1C	-0.12% (inactive)
O=S(=O)(NC1CCN(Cc2ccccc2)CC1)c1ccc2ccccc2c1	-0.58% (inactive)
CCOc1cc(C(=S)N2CCCC2)ccc1O	0.51% (inactive)
COC(=O)N/N=C/c1ccc(-c2cc(Cl)cc(Cl)c2)o1	42.2% (inactive)
COC(=O)N/N=C/c1ccc(-c2cc(Cl)ccc2Cl)o1	-0.35% (inactive)
O=C(c1ccc(F)cc1)N1CCN2C(=O)c3ccccc3C12c1ccc(Cl)cc1 (stereo unspecified)	73.1% (inactive)
Cc1ccc(C(=O)N2CCN3C(=O)c4ccccc4C23c2ccccc2)cc1 (stereo unspecified)	3.84% (inactive)
Cc1nc2ccccc2nc1OCc1ccc([N+](=O)[O-])cc1	1.85% (inactive)
Nc1ccc(C(=O)Nc2ccco2)cc1	0.93% (inactive)
Nc1c(-c2cccs2)cnc2c(-c3ccc(F)cc3)cnn12	10.8% (inactive)

Compound	CPE inhibition
CCCn1c(SCC(=O)Nc2cc(C)on2)nc2c1c(=O)n(C)c(=O)n2C	-0.53% (inactive)
COc1ccc(S(=O)(=O)N2CCCCC2)cc1NC(=O)C1CC1	-0.43% (inactive)
O=C(COC(=O)c1cnccn1)c1ccc(C2CCCCC2)cc1	1.84% (inactive)
Cc1cccc(N(Cc2ccccc2)C(=O)CSC(C)C(=O)Nc2cc(C)on2)c1 (stereo unspecified)	15.8% (inactive)
Cc1cc(NC(=O)C(C)SCC(=O)OCC(=O)N(C)c2ccccc2)no1 (stereo unspecified)	0.41% (inactive)
CNC(=S)SCCOc1ccccc1	1.7% (inactive)
COc1ccc(-n2nc(C(=O)NCC(=O)N3CCCC(C)C3)c3ccccc3c2=O)cc1 (stereo unspecified)	2.49% (inactive)
CCC(C)NC(=O)c1cc2cc3ccc(OC)cc3nc2o1 (stereo unspecified)	4.45% (inactive)
COc1ccc2cc3cc(C(=O)NC4CC4)sc3nc2c1	6.36% (inactive)
CCc1ccccc1NC(=O)NNC(=O)CCc1ccc(OC)cc1	1.38% (inactive)
COc1cccc(CNCc2cc(OC)cc(OC)c2)c1	-0.77% (inactive)
CN(C)c1nc(N/N=C/c2c[nH]c3ccccc23)nc(N2CCOCC2)n1	5.13% (inactive)
C(=N\Nc1nc(Nc2ccccc2)nc(N2CCOCC2)n1)/c1c[nH]c2ccccc12	38.2% (inactive)
Cc1ccc(S(=O)(=O)NC2CCSC2=O)cc1C (stereo unspecified)	0% (inactive)
COc1cccc(C(c2c(NC(=O)c3ccco3)sc(C)c2C)N2CCOCC2)c1 (stereo unspecified)	0.09% (inactive)
Cc1sc(NC(=O)c2ccco2)c(C(c2ccncc2)N2CCOCC2)c1C (stereo unspecified)	6.19% (inactive)
COC(=O)c1ccccc1S(=O)(=O)N1CCC(C(=O)OC(C)C(=O)NC(N)=O)CC1 (stereo unspecified)	1.21% (inactive)
CCOc1ccc(OCCNC(=O)c2oc3ccccc3c2COC)cc1	2.63% (inactive)
O=C1CCCCC1C(=O)c1cn(-c2ccc(Cl)c(Cl)c2)nn1 (stereo unspecified)	1.71% (inactive)
N#Cc1c(N2CCCCC2)nc(N)c2c(N)nc3c(c12)CC(c1ccccc1)O3 (stereo unspecified)	18.6% (inactive)
CN1CCN(C(=O)c2cc3nc(-c4ccccc4)cc(-c4ccccc4)n3n2)CC1	-2.59% (inactive)
CC1CCN(C(=O)c2cc3nc(-c4ccccc4)cc(-c4ccccc4)n3n2)CC1	-0.54% (inactive)
O=C(c1cc2nc(-c3ccccc3)cc(-c3ccccc3)n2n1)N1CCCC1	-1.34% (inactive)
O=C(O)c1cc2nc(-c3ccccc3)cc(-c3ccccc3)n2n1	0.05% (inactive)
